Where “and” joins values, the source holds several entries; their conditions need not be identical. Equal entries are not always repeated.
Key:
[1] = target: Platelet-derived growth factor receptor beta (Homo sapiens) (UniProt P09619); details: at 1 µM;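 also: each value is a mean percent inhibition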
[2] = target: Tyrosine-protein kinase FRK (Homo sapiens) (UniProt P42685); details: at 0.1 µM
[3] = target: Tyrosine-protein kinase FRK (Homo sapiens) (UniProt P42685); details: at 1 µM
[4] = target: Protein-tyrosine kinase 2-beta (Homo sapiens) (UniProt Q14289); details: at 0.1 µM
[5] = target: Protein-tyrosine kinase 2-beta (Homo sapiens) (UniProt Q14289); details: at 1 µM
[6] = target: Proto-oncogene tyrosine-protein kinase receptor Ret (Homo sapiens) (UniProt P07949); details: at 0.1 µM
[7] = target: Proto-oncogene tyrosine-protein kinase receptor Ret (Homo sapiens) (UniProt P07949); details: at 1 µM
[8] = system: Proto-oncogene tyrosine-protein kinase receptor Ret (Homo sapiens), P07949 [V804L]; details: at 0.1 µM
[9] = system: Proto-oncogene tyrosine-protein kinase receptor Ret (Homo sapiens), P07949 [V804L]; details: at 1 µM
[10] = system: Proto-oncogene tyrosine-protein kinase receptor Ret (Homo sapiens), P07949 [Y791F]; details: at 0.1 µM
Chain of Proto-oncogene tyrosine-protein kinase receptor Ret (Homo sapiens), P07949 [Y791F] (P07949 whole entry Y791F): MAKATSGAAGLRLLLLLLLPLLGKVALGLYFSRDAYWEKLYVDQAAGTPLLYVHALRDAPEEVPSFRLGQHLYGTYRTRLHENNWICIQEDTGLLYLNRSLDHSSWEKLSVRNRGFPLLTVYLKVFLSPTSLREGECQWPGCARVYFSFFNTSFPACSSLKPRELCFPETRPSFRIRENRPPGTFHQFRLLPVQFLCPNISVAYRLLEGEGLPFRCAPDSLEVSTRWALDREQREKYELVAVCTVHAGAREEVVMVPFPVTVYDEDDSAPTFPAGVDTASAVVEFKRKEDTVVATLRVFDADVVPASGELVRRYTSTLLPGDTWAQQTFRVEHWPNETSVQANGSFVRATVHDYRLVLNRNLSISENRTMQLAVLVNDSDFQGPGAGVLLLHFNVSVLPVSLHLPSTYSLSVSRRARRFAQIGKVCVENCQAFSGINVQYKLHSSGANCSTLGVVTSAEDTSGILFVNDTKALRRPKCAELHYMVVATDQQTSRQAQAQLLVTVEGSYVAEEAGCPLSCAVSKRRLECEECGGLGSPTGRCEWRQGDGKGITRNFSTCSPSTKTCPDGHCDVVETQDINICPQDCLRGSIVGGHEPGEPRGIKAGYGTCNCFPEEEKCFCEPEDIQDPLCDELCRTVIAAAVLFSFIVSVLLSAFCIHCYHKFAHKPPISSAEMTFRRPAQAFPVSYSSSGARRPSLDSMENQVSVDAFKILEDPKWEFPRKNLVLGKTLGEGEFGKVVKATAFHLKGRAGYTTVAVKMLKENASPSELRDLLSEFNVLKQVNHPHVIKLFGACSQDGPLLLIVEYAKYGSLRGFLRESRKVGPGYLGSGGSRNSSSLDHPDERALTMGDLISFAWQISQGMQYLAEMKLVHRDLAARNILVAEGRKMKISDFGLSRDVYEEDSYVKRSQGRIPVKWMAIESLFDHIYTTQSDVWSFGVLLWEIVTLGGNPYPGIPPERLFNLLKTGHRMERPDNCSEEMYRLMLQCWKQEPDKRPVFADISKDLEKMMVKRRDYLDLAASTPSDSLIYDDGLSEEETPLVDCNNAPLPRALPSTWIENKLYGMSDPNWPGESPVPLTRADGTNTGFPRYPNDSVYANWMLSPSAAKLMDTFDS

Chain of Proto-oncogene tyrosine-protein kinase receptor Ret (Homo sapiens), P07949 [V804L] (P07949 whole entry V804L): as the sequence (P07949 whole entry Y791F) above, with F791Y, V804L counted along it
Chain of Platelet-derived growth factor receptor beta (Homo sapiens) (P09619 whole entry): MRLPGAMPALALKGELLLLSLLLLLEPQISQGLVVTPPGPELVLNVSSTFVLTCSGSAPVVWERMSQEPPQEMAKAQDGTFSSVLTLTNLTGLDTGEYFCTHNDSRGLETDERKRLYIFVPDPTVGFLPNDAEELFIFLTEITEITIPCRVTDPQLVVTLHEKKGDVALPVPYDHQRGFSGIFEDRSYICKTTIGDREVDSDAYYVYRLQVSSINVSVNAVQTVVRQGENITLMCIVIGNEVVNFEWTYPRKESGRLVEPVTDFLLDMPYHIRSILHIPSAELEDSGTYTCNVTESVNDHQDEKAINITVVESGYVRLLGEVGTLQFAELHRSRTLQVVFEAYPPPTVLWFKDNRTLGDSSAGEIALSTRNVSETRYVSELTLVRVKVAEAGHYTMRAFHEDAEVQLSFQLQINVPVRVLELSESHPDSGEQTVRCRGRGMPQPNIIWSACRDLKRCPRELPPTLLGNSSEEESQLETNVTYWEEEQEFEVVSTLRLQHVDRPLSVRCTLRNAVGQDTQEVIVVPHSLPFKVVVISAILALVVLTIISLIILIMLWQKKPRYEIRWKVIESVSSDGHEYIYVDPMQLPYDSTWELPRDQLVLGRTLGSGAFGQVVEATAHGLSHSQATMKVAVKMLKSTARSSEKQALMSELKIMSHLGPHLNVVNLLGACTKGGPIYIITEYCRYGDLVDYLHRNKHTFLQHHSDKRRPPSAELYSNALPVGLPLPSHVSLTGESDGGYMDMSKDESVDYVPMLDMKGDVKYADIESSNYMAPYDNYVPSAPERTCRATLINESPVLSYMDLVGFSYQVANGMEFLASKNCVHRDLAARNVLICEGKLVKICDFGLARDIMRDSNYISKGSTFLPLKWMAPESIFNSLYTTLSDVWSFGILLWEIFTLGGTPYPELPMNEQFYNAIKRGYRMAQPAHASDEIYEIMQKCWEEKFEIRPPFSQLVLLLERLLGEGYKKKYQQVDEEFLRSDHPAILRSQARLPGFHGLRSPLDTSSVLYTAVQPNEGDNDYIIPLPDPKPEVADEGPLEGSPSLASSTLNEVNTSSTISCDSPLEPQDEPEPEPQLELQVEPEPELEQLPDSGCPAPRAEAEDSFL
Chain of Protein-tyrosine kinase 2-beta (Homo sapiens) (Q14289 whole entry, looked up): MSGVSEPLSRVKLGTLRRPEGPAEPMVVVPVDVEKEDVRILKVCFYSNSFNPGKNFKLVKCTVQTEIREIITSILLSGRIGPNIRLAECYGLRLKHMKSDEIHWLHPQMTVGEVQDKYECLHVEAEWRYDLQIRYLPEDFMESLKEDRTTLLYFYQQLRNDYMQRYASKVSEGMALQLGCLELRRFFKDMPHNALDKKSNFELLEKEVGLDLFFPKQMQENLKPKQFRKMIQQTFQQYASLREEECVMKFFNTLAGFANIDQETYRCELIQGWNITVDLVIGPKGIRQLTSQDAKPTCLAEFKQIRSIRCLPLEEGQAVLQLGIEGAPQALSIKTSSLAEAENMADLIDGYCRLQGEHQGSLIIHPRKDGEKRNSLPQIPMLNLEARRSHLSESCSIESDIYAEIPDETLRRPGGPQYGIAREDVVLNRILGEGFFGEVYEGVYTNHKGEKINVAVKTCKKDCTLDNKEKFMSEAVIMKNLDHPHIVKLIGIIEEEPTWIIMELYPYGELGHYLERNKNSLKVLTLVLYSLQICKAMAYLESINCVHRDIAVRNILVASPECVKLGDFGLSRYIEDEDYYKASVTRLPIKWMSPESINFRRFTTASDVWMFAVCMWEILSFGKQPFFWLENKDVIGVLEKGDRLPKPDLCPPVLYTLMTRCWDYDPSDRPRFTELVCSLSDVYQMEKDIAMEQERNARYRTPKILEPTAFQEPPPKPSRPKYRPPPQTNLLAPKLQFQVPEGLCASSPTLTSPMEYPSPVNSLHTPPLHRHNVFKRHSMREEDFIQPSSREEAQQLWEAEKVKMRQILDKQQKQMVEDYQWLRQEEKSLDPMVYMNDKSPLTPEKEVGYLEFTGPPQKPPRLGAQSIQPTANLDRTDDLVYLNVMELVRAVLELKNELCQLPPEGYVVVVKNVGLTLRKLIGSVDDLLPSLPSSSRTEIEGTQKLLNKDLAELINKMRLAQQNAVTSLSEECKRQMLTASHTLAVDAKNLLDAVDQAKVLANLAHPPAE
Chain of Tyrosine-protein kinase FRK (Homo sapiens) (P42685 whole entry): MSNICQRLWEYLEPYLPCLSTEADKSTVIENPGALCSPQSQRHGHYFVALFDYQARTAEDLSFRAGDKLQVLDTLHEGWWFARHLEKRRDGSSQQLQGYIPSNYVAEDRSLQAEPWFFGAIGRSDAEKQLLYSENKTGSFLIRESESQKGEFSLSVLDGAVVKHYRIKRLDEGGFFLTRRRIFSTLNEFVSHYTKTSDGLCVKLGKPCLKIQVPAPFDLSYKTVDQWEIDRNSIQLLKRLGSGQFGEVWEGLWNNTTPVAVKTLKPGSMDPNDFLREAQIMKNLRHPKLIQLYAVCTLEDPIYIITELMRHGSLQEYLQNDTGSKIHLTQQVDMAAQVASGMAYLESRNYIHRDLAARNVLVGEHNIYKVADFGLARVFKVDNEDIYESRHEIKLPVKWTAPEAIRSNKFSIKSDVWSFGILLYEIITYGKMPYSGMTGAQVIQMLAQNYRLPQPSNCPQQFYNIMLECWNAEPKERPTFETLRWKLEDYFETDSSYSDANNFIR
Chain of Proto-oncogene tyrosine-protein kinase receptor Ret (Homo sapiens) (P07949 whole entry): as the sequence (P07949 whole entry Y791F) above, with F791Y counted along it

Row | SMILES | inhibition [1] | inhibition [2] | inhibition [3] | inhibition [4] | inhibition [5] | inhibition [6] | inhibition [7] | inhibition [8] | inhibition [9] | inhibition [10]
1 | COc1cccc(-n2ncc3c(N/N=C/c4ccc(C(=O)NCCN(C)C)cc4)ncnc32)c1 | 77.6% | 3.91% | 12.2% | 5.72% | 12.1% | 22.4% | 66.9% | 12.7% | 50.4% | 37.3%
2 | CN1CCN(Cc2ccc(-c3cc4ncnc(Nc5ccc(OCc6cccc(F)c6)c(Cl)c5)c4s3)o2)CC1 | 6.41% and 13% | 2.16% and 3.11% | 3.13% and 4.91% | 8.63% and 10.6% | 8.03% and 19.6% | 6.83% and 5.69% | 13.4% and 14.8% | 3.67% and 4.61% | 5.81% and 10.9% | 4.88% and 3.59%
3 | Fc1cccc(COc2ccc(Nc3ncncc3C#Cc3ccccc3)cc2Cl)c1 | 8.55% | 1.23% | 1.62% | 13.9% | 15.1% | -0.25% | 5.48% | 5.31% | 11.9% | 5.33%
4 | Nc1nccc(-c2c(-c3ccc(F)cc3)ncn2C2CCNCC2)n1 | 32% and 25.6% | 0.53% and 0.26% | 1.84% and 3.88% | -6.28% and 0.77% | -3.71% and 3.63% | -0.37% and 2.86% | 14.1% and 4.3% | 0.39% and 2.71% | 9.24% and 2.58% | 0.26% and 3.84%
5 | COc1cc(Nc2ncc(-c3ccccc3)o2)cc(OC)c1 | 62.9% | 0.8% | 4.62% | 6.76% | 9.54% | 7.16% | 8.97% | 4.73% | 11.9% | 8.14%
6 | CCN1CCC(C(=O)Nc2n[nH]c3nnc(-c4cccc(F)c4F)cc23)CC1 | 4.95% | 0.31% | 1.25% | -2.3% | 1.39% | 2.54% | -1.84% | 4.84% | 8.91% | 3.29%
7 | Cc1ccc(-c2cc3c(NC(=O)C4CC4)ncnc3o2)cc1 | 24.5% | 2.14% | 0.91% | 9.96% | 10.2% | 8.44% | 27.6% | 6.9% | 13.6% | 8.23%
8 | N#Cc1cccc(Nc2ncc(-c3ccccc3)o2)c1 | 26.1% | 0.92% | 3.54% | 1.87% | 7.64% | 2.14% | 3.79% | 0.71% | 14.4% | 0.39%
9 | CN(C)CCNC(=O)Nc1ccc(N(C)c2ccnc(Nc3ccc(CS(C)(=O)=O)cc3)n2)cc1 | 66.8% | 0.22% | 0.97% | 18.4% | 58.6% | 7.81% | 14.9% | 4.98% | 13.9% | 9.9%
10 | CNC(=O)c1cncc(/C=C/c2ccccc2C)c1 | 20.1% | 1.01% | 1.8% | 5.28% | 5.23% | 3.93% | 6.36% | 5.6% | 11.8% | 2.57%
11 | COc1ccc(-c2nn3ncccc3c2-c2ccnc(Nc3ccc(F)c(F)c3)n2)cc1 | 15.3% | 0.7% | 2.26% | 6.54% | 17.9% | 4.85% | 18.1% | 16.2% | 15.8% | 9.34%
12 | Nc1nonc1-c1nc2cnccc2n1C1CC1 | 26.9% and 22.4% | 3.06% and 1.01% | 1.87% and 3.49% | 9.52% and 11.2% | 8.23% and 11.7% | 4.13% and 4.16% | 10.6% and 0.77% | 4.79% and 3.57% | 9.45% and 6.56% | 6.44% and 5.27%
13 | NS(=O)(=O)c1ccc(N/N=C2\C(=O)Nc3cccc(CCc4ccncc4)c32)cc1 | 58.5% | -0.74% | -0.31% | 4.23% | 20.1% | 21.6% | 43.4% | 38.5% | 43.6% | 18.8%
14 | COc1ccccc1-c1cc(/C=C2\C(=O)Nc3ncc(Br)cc32)cc(Br)c1O | 11.6% | 0.6% | 2.12% | 15.6% | 39.1% | 2.23% | 11.1% | 9.25% | 12% | 12.6%
15 | CN1CCC(n2cnc(-c3ccc(F)cc3)c2-c2ccnc(NCCO)n2)CC1 | 20.7% | 0.17% | 1.02% | 6.77% | 18% | 1.17% | 1.73% | 4.71% | 10.8% | 5.21%
16 | N#Cc1ccc2c(-c3ccnc(NC4CC4)n3)c(-c3ccc(F)cc3)nn2c1 | 16.8% | 1.44% | 0.3% | -1.69% | 0.44% | 5.41% | 8.1% | 3.66% | 2.65% | 4.65%

Row | SMILES | inhibition [1] | inhibition [2] | inhibition [3] | inhibition [4] | inhibition [5] | inhibition [6] | inhibition [7] | inhibition [8] | inhibition [9] | inhibition [10]
17 | COC(=O)Nc1nc2ccc(Oc3ccc(NC(=O)Nc4cc(C(F)(F)F)ccc4F)cc3)cc2s1 | 55.9% | 0.62% | 4.14% | 1.98% | 6.74% | 86.7% | 88.4% | 67.3% | 84.6% | 78.9%
18 | COc1ccc2ncn(-c3cc(O[C@H](C)c4ccccc4C(F)(F)F)c(C(N)=O)s3)c2c1 | 37.5% | -0.74% | 1.39% | -4.13% | -9.62% | 1.52% | 4.27% | 3.57% | 3.91% | 2.46%
19 | Cc1cc(O)cc(C)c1/C=C/c1cncc(C(=O)OC(C)(C)C)c1 | 43.3% | 3.51% | 20.1% | 13.2% | 7.22% | 5.39% | 7.34% | 3.42% | 11.6% | 4.05%
20 | CC1(C)CC(n2cnc(-c3ccc(F)cc3)c2-c2ccnc(N)n2)CC(C)(C)N1 | 5.35% | 0.92% | 1.66% | 4.26% | 3.23% | -0.92% | -0.44% | 2.21% | 2.81% | 1.42%
21 | CC1=C(C(=O)Nc2ccc3[nH]nc(C)c3c2)C(c2ccc(C(F)(F)F)cc2)CC(=O)N1 (stereo not given) | 12.2% | 1.26% | 6.47% | 10.8% | 5.14% | 7.82% | 44.2% | 12.2% | 42.2% | 10.5%
22 | Cc1nnc(-c2cccc(-c3ccc(C(=O)NCC4CC4)cc3)c2)o1 | 8.15% | 1.96% | 3.45% | 12.3% | 9.85% | 4.13% | 7.32% | 4.63% | 16.7% | 5%
23 | NC(=O)c1ccc2c(-c3ccnc(NCCCO)n3)c(-c3ccc(F)cc3)nn2c1 | 18.2% | 4.1% | 3.97% | 17.1% | 12.2% | 5.55% | 16.6% | 1.73% | 4.71% | 6.62%
24 | CCOc1ccc2c(-c3ccnc(Nc4cc(OC)cc(C(F)(F)F)c4)n3)cnn2n1 | 29.3% | -0.17% | -0.61% | 4.61% | 21.2% | 2.73% | 13.2% | 1.94% | 5.01% | 2.94%
25 | NS(=O)(=O)c1cccc(N/C=C2\C(=O)Nc3ccccc32)c1 | 22.3% | 3.47% | 5.58% | 14.1% | 27.4% | 7.9% | 30.6% | 11% | 48.6% | 10.1%
26 | CC1=C(C(=O)Nc2ccc3[nH]ncc3c2)C(c2ccc(F)cc2)N=C(c2ccc(C(F)(F)F)nc2)N1 (stereo not given) | 5.78% | -0.24% | 1.73% | 6.19% | 8.2% | 7.82% | 38.6% | 5.19% | 26.6% | 9.49%
27 | O=C(O[C@H]1CN[C@H](C#Cc2cc3ncnc(Nc4ccc5c(cnn5Cc5ccccc5)c4)c3s2)C1)N1CCOCC1 | 6.66% | 0.07% | -1.26% | 1.18% | -1.26% | 2.44% | 4.66% | 2.83% | 4.7% | 2.45%
28 | CCS(=O)(=O)c1ccc(OC)c(Nc2ncc(-c3cccc(F)c3)o2)c1 | 83.5% | 10.5% | 46.4% | 11% | 22.9% | 13.5% | 56.6% | 7.78% | 33.8% | 15.9%
29 | COc1cc(N2CCN(C(C)C)CC2)ccc1Nc1nc(Nc2cccc(F)c2C(=O)O)c2cc[nH]c2n1 | 6.82% | 4.04% | 4.07% | 90.6% | 96.4% | 4.88% | 5.6% | 3.85% | 12.1% | 4.5%
30 | COc1cc(N2CCN(C(C)C)CC2)ccc1Nc1nc(Nc2cccc3ncccc23)c2cc[nH]c2n1 | 8.9% | 0.82% | 1.26% | 15.2% | 93.1% | 4.55% | 3.04% | 7.14% | 14% | 8.29%
31 | O=C(O[C@H]1CN[C@H](C#Cc2cc3ncnc(Nc4ccc5c(ccn5Cc5cc(F)ccc5F)c4)c3s2)C1)N1CCOCC1 | 7.68% | 3.08% | 2.35% | 13.2% | 5.45% | 2.76% | 4.91% | 2.75% | 4.26% | 1.9%
